Results from PubChem BioAssay.
“And” between values parts separate entries of the source, which are not always exact repeats. Equal entries are not always repeated. The source made the active and inactive calls. Cut-off read from the data, not from the text of the source, unless noted: active = parasite load remaining mostly below about 12% (no sharp cut-off); inactive = mostly above about 10%.

Legend:
[1] = P. berghei load reduction in hepatocytes – cell-based, HepG2, luciferase luminescence, HepG2 viability, primary screen (AID 624349);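 note: 100% = mean of DMSO negative control wells on the same plate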; details: P. berghei liver stage in HepG2, luciferase luminescence, concentration not given here; parasite load remaining: stronger effect = lower value; viability: measured here: HepG2 viability without parasites
[2] = viability loss with induced miR-34 in A549 – imaging, A549 dox-inducible miR-34, nuclei and caspase counts, primary screen (AID 1347080;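 active = compounds whose cell count with miR-34 switched on is under 0.7 times the count with it off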); details: A549 miR-34 inducible, Hoechst nuclei count, 48 h
[3] = compounds altering viability of human ES cells (AID 493140; call rule not given here;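 note: cells exposed to compounds for four days before counting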); details: human embryonic stem cell survival screen; stronger effect = higher value
[4] = chitosan synthesis blockers in C. neoformans – flow cytometry, Cibacron Brilliant Red staining (AID 1347148; call rule not given here;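 note: compound exposure lasted three days at 37 degrees C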); details: Cryptococcus neoformans chitosan, stronger effect = lower value; at 10 µM unless noted
[5] = stronger effect = lower value, cell number ratio, induced over uninduced
[6] = measured here: relative caspase fold change +Dox/-Dox
[7] = measured here: total cells with miR-34 induction, stronger effect = lower value
[8] = measured here: total cells without miR-34 induction

Row | Structure (SMILES) | parasite load remaining [1] | viability [1] | fold change [2, 5] | fold change [2, 6] | cell count [2, 7] | cell count [2, 8] | survival [3] | fold change ([2]; stronger effect = lower value) | fold fluorescence [4]
1 | COc1cc2c(cc1O)[C@@H]1Cc3ccc(OC)c(O)c3CN1CC2 | 152% (inactive) | 92.5% | 0.78 (inactive) | 1.3 | 2600 | 3330 | – | – | –
2 | COc1ccc(C(=O)OC2C[C@H]3CC[C@H](C2)N3C)cc1OC (stereo not given in full) | 72.9% (inactive) | 108% | 0.888 (inactive) | 1.53 | 9600 | 10800 | – | – | –
3 | CC[C@H]1CN2CCC1C[C@H]2[C@H](O)c1ccnc2ccc(OC)cc12 (stereo not given in full) | 83.6% (inactive) and 51.6% (inactive) | 106% and 80.9% | 0.867 (inactive) | 1.17 | 8140 | 9390 | 6.08 (inactive) | – | –
4 | NCCC(O)C(=O)N[C@@H]1C[C@H](N)[C@@H](OC2O[C@H](CN)[C@@H](O)[C@H](O)[C@H]2N)[C@H](OC2O[C@H](CO)C(O)[C@H]2O)[C@H]1O (stereo not given in full) | 106% (inactive) | 91% | 0.815 (inactive) | 1.54 | 7990 | 9800 | – | – | –
5 | CCN1C[C@]2(COC)CC[C@H](O)[C@]34C1[C@H](C[C@H]23)[C@@]1(O)C[C@H](OC)[C@H]2C[C@@H]4[C@@H]1[C@H]2OC(C)=O | 81.9% (inactive) | 71.5% | 0.961 (inactive) | 0.467 | 9850 | 10200 | – | – | –
6 | CCN1C[C@]2(COC)CC[C@H](O)[C@]34C1[C@](O)([C@@H](OC)[C@H]23)[C@@]1(O)C[C@H](OC)[C@H]2C[C@@H]4[C@@H]1[C@H]2OC | 79.1% (inactive) | 102% | 0.871 (inactive) | 0.967 | 9200 | 10600 | – | – | –
7 | CC[C@@H](C)C(=O)O[C@H]1[C@H](O)[C@H]2[C@@H](CN3C[C@@H](C)CC[C@H]3[C@@]2(C)O)C2C[C@]34O[C@@]5(O)[C@@H](OC(=O)[C@](C)(O)CC)CC[C@@]3(C)[C@@H]5[C@@H](OC(C)=O)[C@@H](OC(C)=O)[C@H]4[C@@]21O (stereo not given in full) | 119% (inactive) | 111% | 0.898 (inactive) | 1.61 | 9180 | 10200 | – | – | –
8 | c1cncc([C@H]2CCCCN2)c1 | 92.6% (inactive) | 99.3% | 0.89 (inactive) | 1.12 | 8860 | 9960 | – | – | –
9 | C[C@]12CC3SC3C[C@@H]1CC[C@@H]1[C@@H]2CC[C@]2(C)[C@@H](O)CC[C@@H]12 (stereo not given in full) | 87.8% (inactive) | 72.9% | – | 0.52 | 9130 | 10000 | 17.5 (inactive) | 0.913 (inactive) | –
10 | CCCCCCCCCCCCCCCC(=O)OC[C@@H](COP(=O)([O-])OCC[N+](C)(C)C)OC(C)=O | – | – | – | – | – | – | – | – | 4.75 (inactive)
11 | CO[C@H]1C=C2CCN(C)[C@H]2C2c3cc4c(cc3C(=O)O[C@@H]21)OCO4 (stereo not given in full) | 64.2% (inactive) | 100% | 0.936 (inactive) | 0.836 | 9140 | 9770 | – | – | –
12 | CCN1C[C@]2(COC)CC[C@H](OC)[C@@]34C1[C@]1(OCO[C@@]15C[C@H](OC)[C@H]1C[C@@H]3[C@@H]5[C@H]1OC)[C@@H](O)[C@H]24 | 79.2% (inactive) | 96.3% | 0.844 (inactive) | 1.35 | 8580 | 10200 | – | – | –
13 | C[N+]1=Cc2cc3c(cc2CC1)OCO3 | 30.1% (inactive) | 46.5% | 0.917 (inactive) | 1.08 | 9060 | 9880 | – | – | –
14 | C[C@H]1CCC2(NC1)O[C@H]1C[C@H]3[C@@H]4CC[C@H]5C[C@@H](O[C@@H]6O[C@H](CO)[C@H](O[C@@H]7O[C@H](CO)[C@@H](O)[C@H](O[C@@H]8OC[C@@H](O)[C@H](O)[C@H]8O)[C@H]7O[C@@H]7O[C@H](CO)[C@@H](O)[C@H](O)[C@H]7O)[C@H](O)[C@H]6O)CC[C@]5(C)[C@H]4CC[C@]3(C)[C@H]1[C@@H]2C (stereo not given in full) | 1.56% (inactive) | 9.75% | 0.761 (inactive) | 0.652 | 430 | 564 | – | – | –
15 | CCN1C[C@]2(C)CC[C@H](OC)[C@@]34C1[C@]1(OCO[C@@]15C[C@H](OC)[C@H]1C[C@]3(O)[C@@H]5[C@H]1OC)[C@@H](OC(C)=O)[C@H]24 | 91.7% (inactive) | 96.9% | 0.951 (inactive) | 0.675 | 10000 | 10500 | – | – | –
16 | CCN1C[C@]2(COC)C(O)C[C@H](OC)[C@]34C1[C@H]([C@H](OC)[C@H]23)[C@]1(OC(C)=O)[C@H]2[C@@H](OC(=O)c3ccccc3)[C@@](O)(C[C@H]24)[C@@H](OC)[C@@H]1O (stereo not given in full) | – | – | – | – | – | – | – | – | 4.31 [at 77.4 µM] (inactive)
17 | COc1cc2c(c(OC)c1OC)-c1ccc(O)c(=O)cc1[C@@H](N)CC2 | 106% (inactive) | 105% | 0.884 (inactive) | 1.33 | 5720 | 6460 | – | – | –
18 | C[C@H]1CC[C@@H]2[C@@H](C)[C@H]3[C@H](C[C@H]4[C@@H]5CC=C6C[C@@H](O[C@@H]7O[C@H](CO)[C@H](O)[C@H](O[C@@H]8O[C@H](CO)[C@@H](O)[C@H](O)[C@H]8O)[C@H]7O[C@@H]7O[C@@H](C)[C@H](O)[C@@H](O)[C@H]7O)CC[C@]6(C)[C@H]5CC[C@]34C)N2C1 | 143% (inactive) | 114% | 0.926 (inactive) | 1.19 | 8230 | 8880 | – | – | –
